# Legend:
# PEG-3 [1] = molecular target: PEG-3 (UniProt Q6IN02); experiment: inhibition of PEG-3 promoter-driven reporter – cell-based, HeLa, luciferase, CREF/GAPDH counter-screen panel, dose response (AID 624167); conditions: CREF/GAPDH counter-screens; HeLa PEG-Prom luciferase reporter, overnight, run 1, dose range 1, at 100 µM (top of the series) unless noted
# PEG-3 [2] = molecular target: PEG-3 (UniProt Q6IN02); experiment: as above; conditions: CREF/GAPDH counter-screens; HeLa PEG-Prom luciferase reporter, overnight, run 2, dose range 1, at 100 µM (top of the series) unless noted
# Rat fibroblasts (CREF) [3] = experiment: as above; conditions: CREF/GAPDH counter-screens; run 1, dose range 1, at 100 µM (top of the series)
# Rat fibroblasts (CREF) [4] = experiment: as above; conditions: CREF/GAPDH counter-screens; run 2, dose range 1, at 100 µM (top of the series)
# [5] = molecular target: Tumor necrosis factor receptor superfamily member 10B (Homo sapiens) (UniProt O14763); experiment: viability loss of caspase-8 NB7 cells with TRAIL – with/without TRAIL, luminescence panel, confirmation (AID 651596); conditions: NB7 neuroblastoma + caspase-8, TRAIL sensitization, NB7 Caspase-8, with TRAIL, mean of runs, at 10 µM, stronger effect = higher value
# [6] = as above; conditions: NB7 neuroblastoma + caspase-8, without TRAIL, NB7 Caspase-8, without TRAIL, mean of runs, at 10 µM
# Sequence of Tumor necrosis factor receptor superfamily member 10B (Homo sapiens) (O14763 whole entry, looked up): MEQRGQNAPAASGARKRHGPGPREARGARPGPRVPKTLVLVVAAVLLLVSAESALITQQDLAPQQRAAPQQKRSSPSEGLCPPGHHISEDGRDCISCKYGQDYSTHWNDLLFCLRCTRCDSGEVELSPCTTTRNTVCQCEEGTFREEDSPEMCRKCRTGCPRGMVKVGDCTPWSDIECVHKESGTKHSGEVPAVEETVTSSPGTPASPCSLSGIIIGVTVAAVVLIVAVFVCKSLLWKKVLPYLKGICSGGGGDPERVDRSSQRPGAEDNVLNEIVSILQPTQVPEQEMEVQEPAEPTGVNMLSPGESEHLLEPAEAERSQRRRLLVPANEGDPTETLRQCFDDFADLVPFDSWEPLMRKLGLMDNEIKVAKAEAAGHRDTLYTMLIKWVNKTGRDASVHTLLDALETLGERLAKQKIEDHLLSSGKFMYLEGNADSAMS
# Sequence of PEG-3 (Q6IN02 whole entry, looked up): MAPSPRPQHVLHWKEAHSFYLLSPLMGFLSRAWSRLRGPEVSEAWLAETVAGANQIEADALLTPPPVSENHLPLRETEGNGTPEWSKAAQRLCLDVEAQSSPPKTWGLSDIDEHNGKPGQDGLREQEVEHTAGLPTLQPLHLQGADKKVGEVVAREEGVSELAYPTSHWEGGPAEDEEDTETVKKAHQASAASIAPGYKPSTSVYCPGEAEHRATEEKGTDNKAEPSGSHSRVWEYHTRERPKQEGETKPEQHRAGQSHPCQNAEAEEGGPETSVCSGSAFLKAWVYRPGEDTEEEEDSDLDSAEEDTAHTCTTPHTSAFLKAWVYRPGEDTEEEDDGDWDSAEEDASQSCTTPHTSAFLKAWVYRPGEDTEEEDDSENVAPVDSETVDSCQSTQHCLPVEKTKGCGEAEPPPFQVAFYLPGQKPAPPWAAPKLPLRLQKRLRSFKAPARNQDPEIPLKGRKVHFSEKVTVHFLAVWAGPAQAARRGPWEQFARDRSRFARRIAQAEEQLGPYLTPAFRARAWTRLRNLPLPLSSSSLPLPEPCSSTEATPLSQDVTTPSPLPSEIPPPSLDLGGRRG
structure (smiles),measurement,setting,value
CS(=O)(=O)Nc1cccc(NC(=O)C2Cc3c(-c4cccc(F)c4)ccnc3O2)c1 (stereo not given),inhibition,PEG-3 [1],"77.9% [run 1, dose range 1, at 50 µM]"
same,inhibition,PEG-3 [2],85.4%
same,inhibition,Rat fibroblasts (CREF) [3],17.8%
same,inhibition,Rat fibroblasts (CREF) [4],29%
same,activity,[5],75.5%
same,activity,[6],73.2%
CCc1ccc(C(=O)Nc2nc3ccccc3[nH]2)cc1,inhibition,PEG-3 [1],95.9%
same,inhibition,PEG-3 [2],97.2%
same,inhibition,Rat fibroblasts (CREF) [3],98.4%
same,inhibition,Rat fibroblasts (CREF) [4],98.5%
same,activity,[5],98.2%
same,activity,[6],98.5%
CC1=CC2C(C(O)CC3(C)C2CC(C)C32OCOC23COCO3)C2(C)C/C(=C\O)C(=O)C=C12 (stereo not given),inhibition,PEG-3 [1],102%
same,inhibition,PEG-3 [2],101%
same,inhibition,Rat fibroblasts (CREF) [3],100%
same,inhibition,Rat fibroblasts (CREF) [4],100%
same,activity,[5],94.3%
same,activity,[6],98.1%
O=C(Cn1ncc(Cl)c(Cl)c1=O)N1CCc2ccccc21,inhibition,PEG-3 [1],99.5%
same,inhibition,PEG-3 [2],98.6%
same,inhibition,Rat fibroblasts (CREF) [3],96.2%
same,inhibition,Rat fibroblasts (CREF) [4],95.5%
same,activity,[5],99.5%
same,activity,[6],99.6%
O=C1c2cccc3cc([N+](=O)[O-])cc(c23)C(=O)N1CCN1CCCC1,inhibition,PEG-3 [1],102%
same,inhibition,PEG-3 [2],99.1%
same,inhibition,Rat fibroblasts (CREF) [3],80.3%
same,inhibition,Rat fibroblasts (CREF) [4],83%
same,activity,[5],41.1%
same,activity,[6],67.3%
Cc1cc(C(=O)COC(=O)c2ccccc2O)c(C)n1Cc1cccs1,inhibition,PEG-3 [1],88.8%
same,inhibition,PEG-3 [2],94.8%
same,inhibition,Rat fibroblasts (CREF) [3],94.6%
same,inhibition,Rat fibroblasts (CREF) [4],87.5%
same,activity,[5],95.7%
same,activity,[6],95.5%
CC(C)(C)C(=O)Nc1ccc(NC(=O)c2ccco2)nc1,inhibition,PEG-3 [1],102%
same,inhibition,PEG-3 [2],101%
same,inhibition,Rat fibroblasts (CREF) [3],100%
same,inhibition,Rat fibroblasts (CREF) [4],100%
same,activity,[5],98.7%
same,activity,[6],98.5%
Fc1ccc(-c2nnc(NC3=NCCCCC3)o2)cc1,inhibition,PEG-3 [1],94.9%
same,inhibition,PEG-3 [2],97.3%
same,inhibition,Rat fibroblasts (CREF) [3],95.2%
same,inhibition,Rat fibroblasts (CREF) [4],94%
same,activity,[5],76%
same,activity,[6],77.7%
O=C(c1ccc(Cl)cc1)N1CCCCC(Sc2nnc(-c3ccc4c(c3)OCO4)o2)C1=O (stereo not given),inhibition,PEG-3 [1],93.2%
same,inhibition,PEG-3 [2],67.1%
same,inhibition,Rat fibroblasts (CREF) [3],98%
same,inhibition,Rat fibroblasts (CREF) [4],85.5%
same,activity,[5],75.8%
same,activity,[6],72.6%
CCOC(=O)c1cnc(Nc2nc3ccccc3o2)nc1C,inhibition,PEG-3 [1],85.5%
same,inhibition,PEG-3 [2],81.8%
same,inhibition,Rat fibroblasts (CREF) [3],92%
same,inhibition,Rat fibroblasts (CREF) [4],93%
same,activity,[5],92.1%
same,activity,[6],91.1%

# Reference: PubChem BioAssay
